An excerpt weighted towards active compounds, which were near 5.4% of everything screened.
VACV Venus inh: qHTS for Stage-Specific Inhibitors of Vaccinia Orthopoxvirus: Venus Reporter Primary qHTS. 330,000 tested, 0.46% active. Potency, µM (highest dose often 36.5 µM), hits mostly inhibitors. Vaccinia virus Venus reporter expression, fluorescence; calls by dose curve; tested in A549 cells; note: nearly all actives have a fitted effect of over 30% in size
Sm TGR inh: qHTS Assay for the Inhibitors of Schistosoma Mansoni Peroxiredoxins; Schistosoma mansoni thioredoxin glutathione reductase (TGR), Q962Y6; purified TGR, DTNB reduction, TNB absorbance 405 nm; Potency, µM (highest dose often 114 µM), hits mostly inhibitors; 360,000 tested, 3% active; active = well fitted inhibition curve with a large enough effect; inconclusive = small, poorly fitted or top-dose-only effect; inactive = no such curve, though single readings can be large or run the other way; note: nearly all actives have a fitted effect of over 60% in size
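First, TGR (20 nM dispensed) and NADPH were mixed with compound. Second, a 15 min room-temperature incubation followed. Third, further NADPH and then DTNB were added to start the reaction. Finally, TNB absorbance was monitored kinetically.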
Marburg entry inh: qHTS for inhibitors of binding or entry into cells for Marburg Virus; Marburg virus pseudotyped entry inhibition, cell reporter; Potency, µM (top dose mostly 37.8 µM), hits mostly inhibitors; 300,000 tested, 1.8% active; AID 540276, 2011; calls by dose curve; tested in HEK293 cells
FMDV inh: High Throughput Screening for Foot and Mouth Disease Virus Antivirals. FMDV antiviral cell-based qHTS. Potency, µM (series often up to 57.9 µM), usual class: inhibitors. 410,000 tested, 1.2% active; calls by dose curve; tested in HEK293T cells; note: read-out not given here; nearly all actives have a fitted effect of over 45% in size
Vaccinia mCherry: qHTS for Stage-Specific Inhibitors of Vaccinia Orthopoxvirus: mCherry Reporter Primary qHTS; Potency, µM (titrated, usually from 36.5 µM), most hits filed as inhibitors; 310,000 tested, 0.63% active; Vaccinia virus mCherry reporter infection, fluorescence; calls by dose curve; tested in A549 cells; note: nearly all actives have a fitted effect of over 35% in size
LASV entry inh: qHTS for Inhibitors of binding or entry into cells for Lassa Virus; Lassa virus pseudotype entry inhibition, cell reporter; Potency, µM (doses to about 37.9 µM), most hits filed as inhibitors; 300,000 tested, 1.2% active; AID 540256, 2011; calls by dose curve; tested in HEK293 cells; note: nearly all actives have a fitted effect of over 50% in size
A number is an active result; – = inactive; ? = inconclusive; · = no result given; ! = a repeat was not active; [ ] = dose if it differs, or a comment.

SMILES	VACV Venus inh	Sm TGR inh	Marburg entry inh	FMDV inh	Vaccinia mCherry	LASV entry inh
CCOCc1c(C(=O)Nc2ccc3nc(N4CCOCC4)sc3c2)oc2ccccc12	–	–	?	20µM	–	?
COc1ccc(-c2noc(CN(C)CCC3CCCCO3)n2)cc1 (configuration not stated)	–	–	–	–	–	–
COc1cc(C(N)=O)cc(Br)c1OCc1ccccc1	–	–	–	–	–	–
O=C(Nc1ccc(F)cc1F)c1cc2ccc3cccnc3c2[nH]1	–	–	·	–	–	–
O=c1[nH]c(=O)n(Cc2ccco2)c2c1C(C(F)(F)F)(C(F)(F)F)N=C(CCC1CCCCC1)N2	·	–	–	–	·	–
COc1ccccc1C(=O)NC(=S)/C=C1/N(C)c2ccccc2C1(C)C	–	–	14µM	?	?	?
CCOP(=O)(OCC)OCC	–	–	·	–	–	·
Cc1cccc(-c2nc(-c3ccncc3)no2)c1	–	–	?	–	–	10µM
COc1ccc2nc(NC(=O)C3CCN(S(=O)(=O)c4cccc5nsnc45)CC3)sc2c1	?	–	?	7.9µM	?	4.6µM
CCSc1nc2c(c(=O)[nH]c(=O)n2C)n1CC(O)COc1ccccc1C (configuration not stated)	·	–	?	20µM	·	–
CCCS(=O)(=O)c1nnnn1-c1cccc(OC)c1	–	5.62µM	25.9µM	28.2µM	–	–
CCCC(=O)NC(c1ccc(OC)cc1)c1c(O)ccc2ccccc12 (configuration not stated)	–	–	?	–	?	?
O=c1c(C(c2ccccc2)c2c(O)nc3n(c2=O)CCCS3)c(O)nc2n1CCCS2	–	4.5µM	–	–	–	–
COc1ccc(C(C[N+](=O)[O-])c2c(-c3ccccc3)cc3ccccn23)cc1 (configuration not stated)	–	–	–	–	–	–
O=C1CC(c2cccc(O)c2)c2cc3c(cc2N1)OCO3 (configuration not stated)	–	–	–	–	–	–
COC(=O)[C@@]1(Cc2ccc(F)cc2)[C@H]2c3cc(C(=O)N(C)C)n(Cc4ccc(OC)c(OC)c4)c3C[C@H]2CN1C(=O)c1ccccc1	–	–	?	–	–	?
Cc1ccc(OCCOc2cccc(C=C3C(=O)NC(=O)NC3=O)c2)cc1	–	?	·	–	–	·
Cc1cccc(N(C)C(=O)C(Cc2ccccc2)NS(=O)(=O)c2cccc3nsnc23)c1 (configuration not stated)	–	–	–	–	–	–
CC(=O)Nc1cc(C(=O)NCc2ccccc2)ccc1Sc1ccc(C)cc1	–	–	·	–	–	–
COc1ccc(Cl)cc1NC(=O)Cn1cnc2c1c(=O)n(C)c(=O)n2C	–	–	·	–	–	–
Oc1ccccc1C1=Nc2ncnn2C(c2ccc(F)cc2)C1 (configuration not stated)	–	14µM	–	–	–	–
COc1ccc(-n2c(=O)c3c4c(sc3n(Cc3ccccc3)c2=O)CCC4)c(OC)c1	–[7.34 µM]	–	?	–	–[7.34 µM]	?
Cc1ccc(C(=O)/C=C/c2ccco2)c(O)c1	–	45µM	?	–	–	–
Cc1nn(-c2ccccc2)c(C)c1NC(=O)COc1ccc(F)cc1Cl	–	–	?	20µM	?	–
Cc1sc2nc(CSc3ccccc3)nc(N3CCC(C(N)=O)CC3)c2c1C	·	–	–	–	·	–
SMILES	VACV Venus inh	Sm TGR inh	Marburg entry inh	FMDV inh	Vaccinia mCherry	LASV entry inh
NC(=O)c1ccccc1NC(=O)CN1CCCCCC1	–	–	–	–	–	?
Cc1ccc(S(=O)(=O)N(C(=O)c2ccncc2)c2ccc(OC(=O)c3ccncc3)c3ccccc23)c(C)c1	–	17.8µM	?	?	–	–
Cc1cc(OCCn2cc(C(=O)c3cccs3)c3ccccc32)ccc1Cl	–	–	?	–	–	?
Cc1cnc(CNc2cc(-c3cccc(C#N)c3)ncn2)cn1	·	·	·	–	·	·
CCOC(=O)C1CCN(C(=O)CCc2ccccc2)CC1	–	89.1µM	–	–	–	–
COC(=O)NCC(c1ccco1)N1CCN(c2ccc(F)cc2)CC1 (configuration not stated)	–	–	–	–	–	–
CN1CCN(CC(=O)N2c3ccccc3Sc3ccccc32)CC1	·	–	·	–	·	·
COc1ccc(NC(=O)c2c(NCc3sccc3C)sc3c2CCCCC3)c(OC)c1	–	13µM	·	–	–	–
Cc1cccc(C2c3[nH]c4ccccc4c3CCN2C(=O)c2ocnc2C)n1 (configuration not stated)	–	–	–	–	–	–
COc1ccc(NS(=O)(=O)c2ccc3[nH]c4c(c3c2)CCCC4)cc1OC	?	–	·	–	?	–
CC(C)[C@@H](OCc1ccccc1)[C@H](C)C=NO[C@H](C)c1cn([C@@H]2COC[C@@H]2O)nn1	·	·	–	·	·	·
Cc1cc(C)c(NC(=O)COC(=O)c2ccc([N+](=O)[O-])s2)c(C)c1	–	–	–	–	–	–
CCN(Cc1ccccc1)C(=O)c1ccc(CS(=O)c2ccccc2C)o1 (configuration not stated)	–[7.34 µM]	14µM	·	–	–[7.34 µM]	·
COC(=O)[C@@H]1C[C@@H](NC(=O)c2cnsn2)CN1Cc1ccc(Cl)cc1	–	·	·	–	–	·
Clc1cccc(CSc2nnc(-c3ccccn3)n2Cc2ccco2)c1	·	40µM	?	?	·	?
Cc1ccn2c(c1)nc(=O)c1cc(S(=O)(=O)N3CCCCC3)c(Cl)cc12	–	–	–	–	–	–
Nc1ncnc2c1ccn2[C@@H]1O[C@H](CO)[C@@H](O)[C@H]1O	1.78µM	·	·	?	1.41µM	·
Cc1cc(C(=O)Nc2ccccc2-c2nc(CNC(=O)c3cscn3)c(C)o2)c(C)o1	–	·	·	–	–	·
O=C(/C=C/c1ccco1)Nc1ccc(S(=O)(=O)N2CCOCC2)cc1	–	?	–	–	–	–
Cc1ccc(NC(=O)Cc2ccc(-n3c(C)nc4cccnc43)cc2)c(Cl)c1	?	–	·	16µM	–	–
COC(=O)CCCC1=CC2=CC(=O)C(C)(OC(=O)C3CCCC3)C(=O)C2=CO1 (configuration not stated)	–	–	·	–	–	·
COC1=C(Nc2ccc(O)cc2)C(=O)c2ccccc2C1=O	15.8µM	?	?	–	14.1µM	?
CC(=O)OC[C@H]1O[C@H](C/C=N/OC[C@@H](C)[C@H](OCc2ccccc2)C(C)C)C=C[C@@H]1OC(C)=O	·	·	–	·	·	·
COC(=O)C1=C(O)/C(=C\c2ccc(OCC(=O)Nc3ccccc3OC)cc2)N=C1C	–[7.34 µM]	–	·	–	–[7.34 µM]	·
COc1ccccc1C(=O)Nc1nc2ccccc2[nH]1	–	–	?	1µM	–	?
O=S(=O)(c1ccccc1)c1nc(-c2ccc(F)cc2)oc1NCC1CCCO1 (configuration not stated)	–	44.7µM	–	–	–	?
Cc1ccc(OCC(=O)Nc2c(C)nn(-c3ccccc3)c2C)c(Br)c1	–	–	–	40µM	–	–
C/C(=N\NC(=O)COc1ccccc1-c1ccccc1)c1cccnc1	–	–	?	–	–	?
COc1cccc(C(=O)NC2CCN(C(=O)N3c4ccccc4Sc4ccccc43)CC2)c1	–	–	10µM	·	–	?

Assay outcomes (PubChem BioAssay)
